The subject of assay [1] is PAD. Nature of the assay: qHTS profiling for inhibitors of Plasmodium falciparum proliferation (AID 504749). Further: potency means the concentration at half of the fitted maximal effect. The note with it: P. falciparum in erythrocytes, SYBR Green DNA, 72 h; series mostly up to 28.7 µM. In a few lines:
(§1)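 Parasite proliferation within erythrocytes, 72 h exposure. Endpoint: SYBR Green I fluorescence after overnight lysis at room temperature. Controls: 0.29 uM artemisinin, DMSO.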

Assay [2] has as its system PC15. The assay is described as above. The note with it: P. falciparum in erythrocytes, SYBR Green DNA, 72 h; series mostly up to 28.7 µM. The gist of the method: as §1
Assay [3] has as its system PC26. The description is as above. As to conditions: P. falciparum in erythrocytes, SYBR Green DNA, 72 h; series mostly up to 28.7 µM. The gist of the method:
as §1

The subject of assay [4] is PC49. The description is as above. The note with it: P. falciparum in erythrocytes, SYBR Green DNA, 72 h; series mostly up to 28.7 µM. The gist of the method: as §1
The subject of assay [5] is SC27B. Described as above. The note with it: P. falciparum in erythrocytes, SYBR Green DNA, 72 h; series mostly up to 28.7 µM. In a few lines: as §1
Assay [6] deals with TAB113. The description is as above. The note with it: P. falciparum in erythrocytes, SYBR Green DNA, 72 h; series mostly up to 28.7 µM. The gist of the method:
as §1

Assay [7] relates to TAB165. The assay is described as above. The note with it: P. falciparum in erythrocytes, SYBR Green DNA, 72 h; series mostly up to 28.7 µM. In a few lines:
as §1

The subject of assay [8] is W2. Described as above. As to conditions: P. falciparum in erythrocytes, SYBR Green DNA, 72 h; series mostly up to 28.7 µM. In a few lines:
as §1

Assay [9] deals with CRL-7250. The assay is described as follows: Cytotoxic Profiling of Annotated Libraries Using Quantitative High-Throughput Screening (AID 1296008). On max response: on the % scale 0 is the no-effect control and ±100 the full control effect. As to conditions: Five cell lines viability, CellTiter-Glo ATP luminescence, 48-72 h; stronger effect = lower value. In a few lines: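 Compounds were pin-transferred onto cells and incubated 48 or 72 hr at 37 degree Celsius, 95% humidity. CellTiter-Glo was added, plates sat 10 min at room temperature, then ATP-coupled luminescence was imaged as the viability read-out.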

Assay [10] relates to TAB109. The assay is described as follows: qHTS profiling for inhibitors of Plasmodium falciparum proliferation (AID 504749). Further: potency means the concentration at half of the fitted maximal effect. As to conditions: P. falciparum in erythrocytes, SYBR Green DNA, 72 h; series mostly up to 28.7 µM. In a few lines:
as §1
In general terms: In qHTS, concentration-response curves come from the screen itself.

Results filed as inconclusive are left out. Values without a mark were called inactive. Active and inactive are the calls of the source. The call rests on the fitted dose curve; in most records, active means well fitted inhibition curve with a large enough effect; inconclusive means small, poorly fitted or top-dose-only effect; inactive means flat fitted curve, though single readings scatter.
Further: nearly all actives have a fitted effect of over 60% in size.

For the molecule `CN(C)CCCSc1ccccc1NC(=O)/C=C/c1ccccc1`, the Potency entry in assay [1], in [2], in assay [3], in assay [4], in assay [5] and in assay [6] was “inactive” each time. The Potency entry in [7] was “inactive”. Moreover, the Potency in assay [8] was 6.01 µM (active). The max response in assay [9] was -4.07%.
As to `Nc1ccc(N=Nc2ccccc2)c(N)n1`, the Potency entry in assay [1], in assay [2], in assay [3], in [4], in assay [5] and in [6] was “inactive” in each case. Also, the Potency result in [7] and in assay [8] was “inactive” throughout. For the same molecule, the outcome in assay [9] was inactive.
Turning to `COc1ccc2nc(NC(=O)Nc3ccccc3)sc2c1`, the Potency result in [1], in assay [2], in assay [3], in assay [4], in assay [5] and in [10] was “inactive” each time. The Potency entry in [6] was “inactive”. Moreover, in assay [9], the max response is 1.89%.
For the molecule `C/C(=C\C(=O)OCCCCCCCCC(=O)O)C[C@@H]1OC[C@H](C[C@@H]2O[C@H]2[C@@H](C)[C@H](C)O)[C@@H](O)[C@H]1O`, in assay [2], the Potency result was “inactive”. Further, the figures for the Potency in [10] and in assay [8] were 0.141 µM (active) and 0.19 µM (active), respectively. Further, in [9], the max response was 4.39%.
For `c1ccc2c(c1)OCC(CN1CCCCC1)O2` (stereo unspecified), the Potency result in assay [1], in assay [2], in [3], in assay [4], in assay [5] and in assay [10] was “inactive” throughout. The Potency entry in assay [6] and in assay [7] was “inactive” each time.
Regarding `O=C(NCCNCC(O)COc1ccc(O)cc1)N1CCOCC1` (stereo unspecified), the Potency entry in [1], in assay [2], in [3], in assay [4], in assay [5] and in [10] was “inactive” each time. The Potency result in [6] and in assay [7] was “inactive” throughout.
`CO/N=C(/C(=O)N[C@@H]1C(=O)N2C(C(=O)O)=C(COC(N)=O)CS[C@H]12)c1ccco1`: the Potency result in assay [1], in assay [2], in assay [3], in [4], in [5] and in assay [10] was “inactive” each time. In addition, the Potency entry in assay [6] and in [7] was “inactive” throughout.
Turning to `CS(=O)(=O)c1ccc([C@@H](O)[C@@H](COC(=O)CN)NC(=O)C(Cl)Cl)cc1`, the Potency entry in assay [1], in [2], in assay [3], in assay [4], in assay [5] and in assay [6] was “inactive” each time. Also, the Potency in assay [10] was 8.91 µM (active).
With `Oc1ccc(/C=C/c2cc(O)cc(O)c2)cc1`, in assay [9], the max response was -2.32%.
For the molecule `O=C1c2ccccc2C(=O)C1c1ccc(F)cc1`, the Potency result in [1], in assay [2], in assay [3], in assay [4], in [5] and in assay [10] was “inactive” each time. The Potency result in assay [6] and in assay [7] was “inactive” in each case.
Regarding `O=C(O)c1ccc(NC(=O)[C@H](Cc2ccc(O)cc2)NC(=O)c2ccccc2)cc1`, the Potency entry in assay [1], in assay [2], in [3], in [4], in [5] and in [10] was “inactive” each time. The Potency entry in assay [6] and in assay [7] was “inactive” in each case.
Turning to `CC(C)[C@H](N)C(=O)OCC(CO)OCn1cnc2c(=O)[nH]c(N)nc21` (stereo partly specified), the Potency result in assay [1], in assay [2], in assay [3], in [4], in assay [5] and in assay [10] was “inactive” each time. The Potency entry in [6], in [7] and in assay [8] was “inactive” throughout.
On to `O=C(CCCCCCCCCCCCC1CCCC1)Nc1ccc(S(=O)(=O)c2ccc(NC(=O)CCCCCCCCCCCCC3CCCC3)cc2)cc1`, for which the Potency entry in assay [1], in assay [2], in assay [3], in [4], in assay [5] and in assay [10] was “inactive” each time. The Potency result in assay [6], in assay [7] and in assay [8] was “inactive” throughout.
On to `CC1CCCCN1CCCOC(=O)c1ccccc1` (stereo unspecified), for which the Potency entry in assay [1], in assay [2], in assay [3], in [4], in assay [5] and in assay [10] was “inactive” in each case. In addition, the Potency result in assay [6] and in assay [7] was “inactive” in each case.
Regarding `COC(=O)CCC[N+](C)(C)C`, the Potency entry in [1], in assay [2], in [3], in assay [4], in assay [5] and in assay [10] was “inactive” in each case. Besides, the Potency entry in [6], in assay [7] and in [8] was “inactive” each time.
For the molecule `Cc1cccc(C)c1NC(=O)NC1=CCCN1C`, the Potency result in assay [1], in assay [2], in assay [3], in assay [4], in [5] and in [10] was “inactive” throughout. The Potency result in assay [6], in [7] and in assay [8] was “inactive” in each case.
For the molecule `CCCCCCCCCCCCCCCCCC(=O)OC[C@@H](O)[C@H]1OC[C@H](O)[C@H]1O`, the Potency entry in assay [1], in assay [2], in [3], in assay [4], in assay [5] and in [10] was “inactive” each time. The Potency result in [6], in [7] and in assay [8] was “inactive” in each case.
`CN[C@@H]1[C@H](O[C@H]2[C@H](O[C@H]3[C@H](O)[C@@H](O)[C@H](N=C(N)N)[C@@H](O)[C@@H]3N=C(N)N)O[C@@H](C)[C@]2(O)C=O)O[C@@H](CO)[C@H](O)[C@H]1O`: the Potency result in assay [1], in [2], in assay [3], in assay [4], in assay [5] and in [10] was “inactive” in each case. Moreover, the Potency entry in assay [6], in assay [7] and in assay [8] was “inactive” each time.
On to `O=C(O)Cc1nn(Cc2ccc(Br)cc2F)c(=O)c2ccccc12`, for which the Potency entry in assay [1], in assay [2], in assay [3], in assay [4], in assay [5] and in assay [10] was “inactive” in each case. The Potency entry in assay [6], in [7] and in assay [8] was “inactive” in each case.
On to `COC(=O)[C@@H](N)CS`, for which the Potency result in [1], in assay [2], in [3], in assay [4], in [5] and in [10] was “inactive” in each case. Further, the Potency entry in assay [6] and in [7] was “inactive” each time.
As to `Cc1ncc(C[n+]2csc(CCO)c2C)c(N)n1`, the Potency entry in assay [1], in assay [2], in assay [3], in assay [4], in [5] and in [10] was “inactive” in each case. Besides, the Potency result in assay [6], in [7] and in assay [8] was “inactive” in each case.
For the molecule `CCCCCCCCCCCCCCCCCC[N+](C)(C)CCC[Si](OC)(OC)OC`, the Potency result in assay [1], in [2], in assay [3], in assay [4], in [5] and in assay [10] was “inactive” each time. For the same molecule, the Potency result in [6] and in assay [7] was “inactive” each time.
Turning to `COC1=C(OC)C(=O)C(C/C=C(\C)CC/C=C(\C)CC/C=C(\C)CC/C=C(\C)CC/C=C(\C)CC/C=C(\C)CC/C=C(\C)CC/C=C(\C)CC/C=C(\C)CCC=C(C)C)=C(C)C1=O`, the Potency entry in [1], in assay [2], in assay [3], in assay [4], in assay [5] and in assay [10] was “inactive” in each case. Moreover, the Potency entry in [6], in assay [7] and in assay [8] was “inactive” in each case.
`NC(N)=NCC1COc2ccccc2O1` (stereo unspecified): the Potency result in [1], in assay [2], in assay [3], in assay [4], in assay [5] and in assay [10] was “inactive” in each case. The Potency result in [6] and in assay [7] was “inactive” each time.
Take `S=C=Nc1ccc(N=C=S)cc1`: the Potency result in assay [1], in assay [2], in assay [3], in assay [4], in assay [5] and in [10] was “inactive” in each case. In addition, the Potency result in assay [6] and in [7] was “inactive” throughout.
In the case of `CCCOc1cc(N)ccc1C(=O)OCCN(CC)CC`, the Potency entry in assay [1], in assay [2], in [3], in assay [4], in [5] and in assay [10] was “inactive” throughout. Besides, the Potency entry in [6], in assay [7] and in assay [8] was “inactive” throughout.
For `Cc1cccc(C)c1NC(=O)C1CCCCN1C` (stereo unspecified), the Potency result in [1], in [2], in [3], in [4], in assay [5] and in assay [10] was “inactive” in each case. Moreover, the Potency result in assay [6] and in [7] was “inactive” in each case.

(Values after PubChem BioAssay (NCATS).)
